Measurements as given in PubChem BioAssay (NCI).
Compounds without any hit were thinned out: in the full panel of roughly 79,000, 15% have a hit. Unmarked numbers belong to inactive results. The source made the active and inactive calls. Cut-off read from the data, not from the text of the source: active = growth inhibition above about 70%; inactive = the rest.

Columns and labels:
[1] = NCI Yeast Anticancer Drug Screen. Data for the rad52 strain (AID 147);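 note: 0% = growth of vehicle-treated control cultures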; conditions: S. cerevisiae rad52 mutant growth inhibition, hits give high values
Outline: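 Read-out: growth inhibition versus vehicle-treated controls. Cells were a DNA repair-deficient yeast strain treated with compounds.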

[2] = NCI Yeast Anticancer Drug Screen. Data for the wt1 strain (AID 149);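 note: 0% = growth of vehicle-treated wt1 cultures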; conditions: S. cerevisiae wt1 strain (SPY 50644) growth inhibition, hits give high values
Outline: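 wt1 yeast, compound-treated; % growth inhibition vs vehicle control.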

[3] = NCI Yeast Anticancer Drug Screen. Data for the rad50EPP+ strain (AID 151);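 note: 0% = growth of vehicle-treated control cultures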; conditions: S. cerevisiae rad50 mutant strain, hits give high values
Outline: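 Growth inhibition read against vehicle controls in rad50EPP+ yeast, a strain altered in DNA damage repair, after compound exposure.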

[4] = NCI Yeast Anticancer Drug Screen. Data for the mgt1 strain (AID 153); conditions: S. cerevisiae mgt1 mutant growth inhibition, hits give high values
Outline: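 mgt1 yeast grown with test compound; read-out is growth inhibition versus vehicle-treated cultures.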

[5] = NCI Yeast Anticancer Drug Screen. Data for the rad50 strain (AID 155);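 note: 0% = growth of vehicle-only cultures of the same strain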; conditions: S. cerevisiae rad50 strain growth inhibition, hits give high values
Outline: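 Genetically altered yeast (DNA repair pathway); compound treatment; growth inhibition vs vehicle ctrl.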

[6] = NCI Yeast Anticancer Drug Screen. Data for the mec2-1 strain (AID 157); conditions: S. cerevisiae mec2-1 strain, hits give high values
Outline: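 Yeast mec2-1 mutant treated with compound. Readout: growth inhibition vs vehicle controls.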

[7] = NCI Yeast Anticancer Drug Screen. Data for the rad14 strain (AID 159);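 note: 0% = growth of vehicle-treated control cultures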; conditions: S. cerevisiae rad14 strain growth inhibition, hits give high values
Outline: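 Test compounds were applied to a repair-deficient yeast strain. Its growth was then compared with that of cultures given vehicle alone, and inhibition was expressed relative to those controls.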

[8] = NCI Yeast Anticancer Drug Screen. Data for the sgs1 mgt1 strain (AID 161);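 note: 0% = growth of cultures given vehicle only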; conditions: S. cerevisiae sgs1 mgt1 strain, hits give high values
Outline: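 Genetically altered yeast, compound exposure, growth inhibition relative to vehicle.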

[9] = NCI Yeast Anticancer Drug Screen. Data for the CLN2oe strain (AID 163);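 note: 0% = growth of vehicle-only control cultures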; conditions: S. cerevisiae CLN2oe strain, hits give high values
Outline: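 Read-out: yeast growth inhibition, expressed relative to vehicle-only controls. The strain bears an engineered cell-cycle alteration.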

[10] = NCI Yeast Anticancer Drug Screen. Data for the cln2 rad14 strain (AID 165);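 note: 0% = growth equal to vehicle treated cultures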; conditions: S. cerevisiae cln2 rad14 strain, hits give high values
Outline: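 cln2 rad14 yeast strain; compound exposure; growth inhibition read vs vehicle controls.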

[11] = NCI Yeast Anticancer Drug Screen. Data for the bub3 strain (AID 167); conditions: S. cerevisiae bub3 mutant strain, hits give high values
Outline: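 Yeast carrying a defined mutation is treated with each compound, and growth is compared with that of vehicle-exposed cells to give inhibition.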

[12] = NCI Yeast Anticancer Drug Screen. Data for the wt2 strain (AID 169);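 note: 0% = growth of vehicle-treated yeast cultures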; conditions: S. cerevisiae wt2 strain growth inhibition, hits give high values
Outline: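 Read-out: growth inhibition versus vehicle-treated control cultures after compound exposure of the yeast strain.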

[13] = NCI Yeast Anticancer Drug Screen. Data for the mlh1 strain (AID 171);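 note: 0% = growth of vehicle-treated control cultures of the same strain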; conditions: S. cerevisiae mlh1 strain growth inhibition, hits give high values
Outline: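 Read-out: growth inhibition versus vehicle controls. Strain: engineered yeast with a defined DNA repair or cell cycle defect, compound-treated.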

[14] = NCI Yeast Anticancer Drug Screen. Data for the sgs1 strain (AID 173);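 note: 0% = growth of vehicle-only control cultures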; conditions: S. cerevisiae sgs1 mutant, hits give high values
Outline: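 Read-out: yeast growth inhibition relative to vehicle controls, following compound exposure of a strain with a defined DNA repair/cell cycle alteration.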

[15] = NCI Yeast Anticancer Drug Screen. Data for the mlh1 rad18 strain (AID 175); conditions: S. cerevisiae mlh1 rad18 strain growth inhibition, hits give high values
Outline: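 Yeast w/ defined DNA-repair lesions; compound exposure; growth vs vehicle controls → % inhibition.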

[16] = NCI Yeast Anticancer Drug Screen. Data for the rad18 strain (AID 177); conditions: S. cerevisiae rad18 mutant growth inhibition, hits give high values
Outline: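 Readout: growth inhibition vs vehicle controls. Cells: genetically altered yeast strain, DNA repair defect.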

[17] = at 5.0 µM (retest, dose inferred, filed as 0.5)
[18] = at 50.0 µM (retest, dose inferred, filed as 5.0)

O=C(NCCCCN1CC2CCCC2C1)C(C1CCCCC1)C1CCCCC1 (stereo not drawn)
growth inhibition ([1]; at 1.2 µM): 11% | growth inhibition ([1]; at 3.7 µM): 12% | growth inhibition ([1]; at 11.0 µM): 35% | growth inhibition ([1]; at 33.0 µM): 76% (active) | growth inhibition ([1]; at 100.0 µM): 98% (active) | growth inhibition ([2]; at 1.2 µM): 3% | growth inhibition ([2]; at 3.7 µM): 6% | growth inhibition ([2]; at 11.0 µM): 14% | growth inhibition ([2]; at 33.0 µM): 75% (active) | growth inhibition ([2]; at 100.0 µM): 97% (active) | growth inhibition ([3]; at 1.2 µM): 0% | growth inhibition ([3]; at 3.7 µM): 1% | growth inhibition ([3]; at 11.0 µM): 2% | growth inhibition ([3]; at 33.0 µM): 3% | growth inhibition ([3]; at 100.0 µM): -3% | growth inhibition ([4]; at 1.2 µM): 4% | growth inhibition ([4]; at 3.7 µM): 5% | growth inhibition ([4]; at 11.0 µM): 40% | growth inhibition ([4]; at 33.0 µM): 94% (active) | growth inhibition ([4]; at 100.0 µM): 98% (active) | growth inhibition ([5]; at 1.2 µM): 7% | growth inhibition ([5]; at 3.7 µM): 4% | growth inhibition [5, 17]: 35% | growth inhibition ([5]; at 11.0 µM): 34% | growth inhibition ([5]; at 33.0 µM): 85% (active) | growth inhibition [5, 18]: 94% (active) | growth inhibition ([5]; at 50.0 µM): 67.2% | growth inhibition ([5]; at 100.0 µM): 79% (active) | growth inhibition ([6]; at 1.2 µM): 13% | growth inhibition ([6]; at 3.7 µM): 15% | growth inhibition [6, 17]: 17% | growth inhibition ([6]; at 11.0 µM): 39% | growth inhibition ([6]; at 33.0 µM): 86% (active) | growth inhibition [6, 18]: 93% (active) | growth inhibition ([6]; at 50.0 µM): 5.4% | growth inhibition ([6]; at 100.0 µM): 98% (active) | growth inhibition ([7]; at 1.2 µM): 9% | growth inhibition ([7]; at 3.7 µM): 12% | growth inhibition ([7]; at 11.0 µM): 52% | growth inhibition ([7]; at 33.0 µM): 97% (active) | growth inhibition ([7]; at 100.0 µM): 99% (active) | growth inhibition [8, 17]: 23% | growth inhibition [8, 18]: 90% (active) | growth inhibition ([8]; at 50.0 µM): 76.7% (active) | growth inhibition ([9]; at 1.2 µM): 11% | growth inhibition ([9]; at 3.7 µM): 13% | growth inhibition ([9]; at 11.0 µM): 32% | growth inhibition ([9]; at 33.0 µM): 87% (active) | growth inhibition ([9]; at 100.0 µM): 98% (active) | growth inhibition [10, 17]: 22% | growth inhibition [10, 18]: 96% (active) | growth inhibition ([10]; at 50.0 µM): 43.9% | growth inhibition ([11]; at 1.2 µM): 10% | growth inhibition ([11]; at 3.7 µM): 11% | growth inhibition [11, 17]: 94% (active) | growth inhibition ([11]; at 11.0 µM): 42% | growth inhibition ([11]; at 33.0 µM): 90% (active) | growth inhibition [11, 18]: 99% (active) | growth inhibition ([11]; at 50.0 µM): 61.5% | growth inhibition ([11]; at 100.0 µM): 98% (active) | growth inhibition ([12]; at 1.2 µM): 2% | growth inhibition ([12]; at 3.7 µM): 5% | growth inhibition ([12]; at 11.0 µM): 25% | growth inhibition ([12]; at 33.0 µM): 93% (active) | growth inhibition ([12]; at 100.0 µM): 98% (active) | growth inhibition ([13]; at 1.2 µM): 7% | growth inhibition ([13]; at 3.7 µM): 5% | growth inhibition ([13]; at 11.0 µM): 25% | growth inhibition ([13]; at 33.0 µM): 91% (active) | growth inhibition ([13]; at 100.0 µM): 99% (active) | growth inhibition ([14]; at 1.2 µM): 9% | growth inhibition ([14]; at 3.7 µM): 11% | growth inhibition ([14]; at 11.0 µM): 34% | growth inhibition ([14]; at 33.0 µM): 94% (active) | growth inhibition ([14]; at 100.0 µM): 98% (active) | growth inhibition [15, 17]: 16% | growth inhibition [15, 18]: 96% (active) | growth inhibition ([15]; at 50.0 µM): 73% (active) | growth inhibition ([16]; at 1.2 µM): 16% | growth inhibition ([16]; at 3.7 µM): 23% | growth inhibition ([16]; at 11.0 µM): 49% | growth inhibition ([16]; at 33.0 µM): 90% (active) | growth inhibition ([16]; at 100.0 µM): 98% (active)
